We go through 40 compounds from PubChem BioAssay (NCI).

“And” between values parts separate entries of the source, which are not always exact repeats. Identical values can stand only once. The panel holds about 83,000 compounds, 20% with a hit somewhere; the sample as a whole holds those more often.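 Testing used 96-well plates and a 48-hour single-concentration exposure. Example: -40 means 40% of the starting cells died.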 The source made the active and inactive calls. Rule for the calls: active = growth percent below 10; inactive = the rest.

The subject of this experiment is MDA-MB-468 breast. Put plainly: NCI-60 one-dose screen, 48 h (100 = growth as untreated, 0 = no growth, -100 = all killed). The following applies: 10 µM unless noted.
For `NS(=O)(=O)c1ccc(-c2cc(-c3nnc(SCC(=O)Nc4ccc(C(=O)/C=C/c5ccc(Cl)cc5)cc4)n3-c3ccccc3)c3ccccc3n2)cc1`, the growth was 84.5% (inactive).

As to `C/C(Cc1ccc(Cl)cc1)=C(/c1ccc(Cl)cc1)c1ccc(OCCN(C)C)cc1`, the growth was 17.2% (inactive).

As for `Oc1cccc2ccc(-c3nnc(SCc4ccc(O)c5ncccc45)n3-c3ccccc3)nc12`, the growth is 6.6% (active).

`CCN(CC)CCCN1C(=O)c2c(c(C)c3c(oc4cc(OC)ccc43)c2C)C1=O`: the growth was 116% (inactive).

On to `Cc1cccc(C[C@H](NC(=O)Nc2ccc(Cl)cc2F)C(=O)N[C@@H]2C(=O)N3C[C@H](OC(=O)CCN(C)C)C[C@H]3C(=O)N3CCCC[C@H]3C(=O)N[C@@H](C)C(=O)N3C[C@H](C)C[C@H]3C(=O)O[C@H]2C)c1`, for which the growth was 9.39% (active).

As for `O=C1c2cccnc2C(=O)c2c1c(C(=O)OCCCN1CCCCC1)c1ccccn21`, the growth is 31.6% (inactive).

For `CC(C)c1ccc(C(=O)Nc2nc3ccc(O)c(CN(C)C)c3s2)cc1`, the growth was 77.1% (inactive).

For `Cc1nn(-c2ccccc2)c2ncc3c(c12)C(=O)N(Cc1ccccc1)C3=O`, the growth was 77.8% (inactive).

In the case of `Cc1ccc(C)c2c1SC1=NNC(Oc3ccc(Cl)cc3)=C(C#N)C(=N)N12`, the growth was 118% (inactive).

Take `COc1cc(/C=C\c2cc(/C=C\c3ccc(O)c(OC)c3)n(C(=O)Nc3ccc(C(F)(F)F)cc3)n2)ccc1O`: the growth is 43.8% (inactive).

On to `O=C1COCCN1c1ccc(NCc2cn(C(=O)c3ccc(Cl)cc3)c3ccccc23)cc1`, for which the growth is -66.6% (active).

`Clc1ccc2c(Nc3ccc4oc(NCCN5CCCC5)nc4c3)ccnc2c1`: the growth is 70.6% (inactive).

As to `Oc1c(CN2CCN(c3ccccc3F)CC2)cc(Br)c2cccnc12`, the growth is -43% (active).

For the compound `CCOC(=O)C1CCCN1C(=O)C1(NC(C)=O)CCCC1` (stereo not given), the growth was 98.9% (inactive).

As to `c1ccc(-c2cn3ccnc3c(-c3ccc4ncn(C5CCCCC5)c4c3)n2)cc1`, the growth is 45.6% (inactive).

As to `N#C/C(=C/C=C/c1cccc(Cl)c1)S(=O)c1ccccc1` (stereo not given), the growth is -46% (active).

In the case of `O=C(CNC1C2CC3CC(C2)CC1C3)Sc1nnc2sc3ccccc3n12` (stereo not given), the growth is 102% (inactive).

In the case of `Nc1ccc(C(=O)c2ccc(N)c(Br)c2)cc1Br`, the growth was -0.913% (active).

For `N#CC1=CC2CN(Cc3ccccc3)C1C1C(=O)N(c3ccccc3)C(=O)C21` (stereo not given), the growth is 93.8% (inactive).

Regarding `C[C@@H]1CC[C@@]2(OC1)O[C@H]1C[C@H]3[C@@H]4CC=C5C[C@@H](O[C@@H]6O[C@H](CO)[C@@H](O[C@@H]7O[C@@H](CO)[C@H](O)[C@H]7O)[C@H](O)[C@H]6O[C@@H]6O[C@@H](C)[C@H](O)[C@@H](O)[C@H]6O)CC[C@]5(C)[C@H]4CC[C@]3(C)[C@H]1[C@@H]2C`, the growth is -40.3% (active).

In the case of `O=C1C=CC(=O)N1c1ccc2c(c1)Cc1cc(F)ccc1-2`, the growth was 92.6% (inactive).

On to `CCOC(=O)c1cc(C(=O)c2cc(OC)c(OC)c(OC)c2)n2ncccc12`, for which the growth was -11.5% (active).

Consider `COc1ccc(C2C=C(c3ccc(Cl)cc3)N=C3SC=CN32)cc1` (stereo not given), for which the growth was 120% (inactive).

`CCCCC(CCCCCC(CCCC)C1NC(C)Cc2cc(OC)c(OC)cc21)C1NC(C)Cc2cc(OC)c(OC)cc21` (stereo not given): the growth was -84.7% (active).

As to `O=C(CSc1nnc(-c2cnccn2)n1-c1ccccc1)c1ccc(Cl)cc1`, the growth is 97.6% (inactive).

Take `COc1ccc(C2CC(=O)Nc3c2c(C)nn3-c2nc3ccccc3[nH]2)cc1OC` (stereo not given): the growth was 59.6% (inactive).

In the case of `CCCCC(=O)Nc1ncc(Cc2ccc(Cl)cc2)s1`, the growth is 26.2% (inactive).

Regarding `O=C(CCl)c1ccc2c(c1)Nc1ccccc1S2`, the growth is 75.7% (inactive) and 64.9% (inactive).

`c1cc(C2=N[C@@H]3c4ccccc4C[C@@H]3O2)nc(C2=N[C@@H]3c4ccccc4C[C@@H]3O2)c1`: the growth was 95.8% (inactive).

Consider `CC(=O)Oc1ccc(/C=N/NC(N)=S)nc1`, for which the growth is -13.9% (active).

In the case of `CNC(=O)c1cc(-n2ccc3cc(NC(=O)Nc4ccc(N5CCOCC5)c(C(F)(F)F)c4)ccc32)ccn1`, the growth is 95.2% (inactive).

As to `C=CCc1c(O)c(C(=O)/C=C/c2ccccc2)c(OC)c2ccoc12`, the growth is 6.58% (active).

In the case of `Cc1ccc(C)c(COc2cc(NC(=O)c3ccc4c(c3)OCO4)ccc2N(C)S(C)(=O)=O)c1`, the growth was -29.6% (active).

Take `CC(=O)[C@H]1CC[C@H]2[C@@H]3CCC4=CC(=O)C=C[C@]4(C)[C@H]3CC[C@]12C`: the growth was 87.5% (inactive).

With `Cc1nn(-c2ccc(Cl)cc2)c(=O)n1CCN1CCOCC1`, the growth was 90.3% (inactive).

On to `COc1ccc(S(=O)(=O)Nc2ccc(OCc3nnc(-c4ccc(Cl)cc4)o3)c(F)c2)cc1`, for which the growth is 15.2% (inactive).

Turning to `FC(F)(F)c1ccc(-c2nc(-c3nc4cc(Cl)c(Cl)cc4[nH]3)c3ccccn23)cc1`, the growth was 41.9% (inactive).

As for `C#C[C@]1(O)CCC2C3CCc4cc(OC5CCCC5)ccc4C3CC[C@@]21C` (stereo not given in full), the growth is 69.1% (inactive).

With `CCN(CC)CC#CCOC(=O)[C@]1(C)CCC[C@]2(C)[C@H]3C[C@H]4C(C(C)C)=C[C@]3(CC[C@H]21)[C@@H]1C(=O)CCC(=O)[C@@H]14`, the growth is 11% (inactive).

Consider `COc1cc2c3c(n(C4CCN(C)CC4)c(=O)c2cc1OC)-c1cc2c(cc1C3=O)OCO2`, for which the growth was 31.6% (inactive).
